Hits are enriched below; roughly 3.1% of the tested compounds scored in any of these assays.
LGR2 antag: Drosophila LGR2 receptor signaling inhibition | HEK293 LGR2, CRE-luciferase, bursicon-stimulated, 4 h | inhibition, % at 9.99 µM | 0.35% of 380,000 active;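 active = drop in luminescence signal, shown as inhibition above about 50% in the replicate tests, limit read from the data, passing the limit was not always enough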;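 also: agonist challenge used bursicon conditioned medium at about half maximal strength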
TROY NFkB inh: TROY signaling inhibition. Q293 LMP1-TROYcd NF-kB luciferase reporter, 4 h. inhibition, % at 10 µM. 0.98% of 360,000 active;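 active = compounds whose plate-normalised and pattern-corrected inhibition of the luciferase reporter signal at the single screening dose is 50% or more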
PAX8 reporter: PAX8 transcriptional activity inhibition | AID 652154 | RMG-I TPO-luciferase reporter, SteadyGlo, 24 h | inhibition, % at 12.6 µM | 1.2% of 360,000 active;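 active = mean replicate inhibition at least 60% with every replicate also reaching 60%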;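 also: luciferase light reporting Pax8 driven TPO promoter activity; plate controls were median of neutral control wells for no effect and mitoxantrone controls for full effect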
TWEAK Fn14 block: TWEAK-Fn14 signaling inhibition. 2% of 360,000 active. inhibition, % at 10 µM. TWEAK-stimulated Fn14 reporter cells, luciferase luminescence, 8 h. AID 1159606; in the data active = inhibition above about 50%
EBV LMP1 NFkB: Epstein-Barr LMP1 NF-kappaB reporter inhibition | 0.69% of 350,000 active | inhibition, % at 12.5 µM | LMP1-induced NF-kappaB luciferase reporter cells, luminescence; in the data active = inhibition above about 41%;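 also: 0% = neutral control wells and 100% = reference inhibitor control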
EWS-Fli block: blocks EWS/Fli oncoprotein-driven transcription. A673 NR0B1-luciferase reporter, viability-normalised. inhibition, % at 12.6 µM. 0.67% of 350,000 active. AID 651661;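 active = mean inhibition of at least 50% after viability correction, with every replicate also passing that limit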;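 also: firefly luciferase signal divided by Alamar Blue viability fluorescence both relative to DMSO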
Starred values were filed as active, the others as inactive; ? = inconclusive; . = not tested or not shown; ! = a repeat was not active.

SMILES	LGR2 antag	TROY NFkB inh	PAX8 reporter	TWEAK Fn14 block	EBV LMP1 NFkB	EWS-Fli block
COc1ccc(OC)c(NC(=O)C2(C)CCN2Cc2cccc(OC)c2F)c1 (stereo not drawn)	5	32	9	40	.	6
C/C(=N\NC(=O)c1ccccc1NC(=O)c1ccc(Cl)cc1)c1ccncc1	?	18	-21	0	54*	39
CC(C)(C)c1nc2c(s1)CCc1onc(-c3ccc(Br)cc3)c1-2	3	-13	-19	12	43*	-8
C[C@@H]1CN([C@H](C)CO)C(=O)c2cc(NC(=O)CCC(F)(F)F)ccc2O[C@@H](C)CCCCO[C@H]1CN(C)Cc1ccc(C(F)(F)F)cc1	47	.	-7	.	.	24
C=CCN1CCN(C(CC(C)C)c2nnnn2CCOC)CC1 (stereo not drawn)	.	-5	.	6	49*	.
COc1ccc(-n2c(SCC(=O)Nc3ccc4c(c3)OCO4)nc3c(c2=O)SCC3)cc1	-7	-26	13	-5	76*	2
O=C(c1cccnc1)N1C[C@@H]2N[C@H](C1)C2c1ccc(-c2cccnc2)cc1 (stereo partly drawn)	13	.	-11	.	.	2
O=C(C[C@H]1CC[C@H]2[C@@H](COC[C@H](O)CN2C(=O)Nc2ccc(Cl)cc2)O1)N1CCCCC1	-49	.	-26	.	.	-48
O=C(c1ccco1)N1CCN(c2ncnc3c(-c4ccc(Cl)cc4)nsc23)CC1	.	63*	.	61*	10	.
O=C(Nc1cccc(-c2cnc3ccccc3n2)c1)c1ccccc1	-27	-11	.	-5	8	.
Cc1cccc(N=C2NN=C(c3ccccc3F)CS2)c1C	-48	-17	-20	17	-20	-32
CC1=NN(c2ccccc2)C(=O)/C1=C/C=C/c1ccc(N(C)C)cc1	.	-5	0	10	5	-27
O=C(C[C@H]1CC[C@@H]2[C@H](COC[C@H](O)CN2C(=O)Nc2cc(Cl)cc(Cl)c2)O1)N1CCOCC1	-23	.	1	.	.	-2
CCOc1cc(NC(=O)CCl)c(OCC)cc1NC(=O)CCl	14	8	76*	44	-17	45
CCCC(=O)Nc1ccc2c(c1)OC[C@@H](C)N(C(=O)c1ccccc1F)C[C@H](C)[C@H](OC)CN(C)C2=O	9	.	.	.	.	-2
COc1ccc(N=c2oc3ccc(OC)cc3cc2-c2nc3ccccc3[nH]2)cc1	.	12	-196	49	-90	.
Cc1cc(Br)cn2c(Cc3ccsc3)c(-c3ccco3)nc12	2	-5	-1	51*	.	-32
COc1ccccc1C(=O)N1C[C@H]2[C@@H](c3ccccc31)[C@@H](CO)N2C(=O)C1CCOCC1	-6	.	4	.	.	11
CC(C)(C)S(=O)N1Cc2cc(C(=O)NCC(F)(F)F)nc(-c3cccc(-c4cccc(F)c4)c3)c2[C@@H]1CCO (stereo partly drawn)	15	7	70*	53*	.	20
CN1C(=O)C2(Oc3ccccc3C3CC(c4ccccc4)=NN32)c2ccccc21 (stereo not drawn)	.	-43	.	81*	-30	.
COC(=O)[C@@]12C[C@@H](CC(=O)N3CCN(C(=O)c4ccco4)CC3)C(=O)N(Cc3ccc4c(c3)OCO4)C1=CCC(C)(C)C2	0	.	-10	.	.	-1
NNC(=S)NC1CC2CC1C1C=CCC21 (stereo not drawn)	0	70*	-6	77*	-1	6
CC(C)NC(=O)N(C)C[C@H]1Oc2c(NC(=O)Nc3ccc(C(F)(F)F)cc3)cccc2C(=O)N([C@@H](C)CO)C[C@H]1C	-13	.	29	.	.	11
COc1cccc(S(=O)(=O)Nc2ccc3c(c2)[C@@H]2C[C@@H](CC(=O)NCc4ccc(Cl)cc4)O[C@@H](CO)[C@@H]2O3)c1	-6	27	75*!	14	.	55*
Cc1ccc(Nc2nc(-c3ccccc3)cs2)nc1	60*	35	-42	75*	-59	16
SMILES	LGR2 antag	TROY NFkB inh	PAX8 reporter	TWEAK Fn14 block	EBV LMP1 NFkB	EWS-Fli block
C[C@H](CO)N1C[C@H](C)[C@H](CN(C)S(=O)(=O)c2ccccc2)OCCCC[C@H](C)Oc2ccc(NS(=O)(=O)c3ccc(Cl)cc3)cc2C1=O	20	.	84*	.	.	3
Nc1ccc(S(=O)(=O)c2cc(O)c3ccccc3c2O)cc1	-2	74*	-6	79*	-5	-3
CCOC(=O)c1ccccc1NC(=O)C1CCN(c2ncnc3sc(C)c(C)c23)CC1	.	1	.	-22	19	.
CCCNC(=O)C[C@@H]1C[C@@H]2c3cc(NS(=O)(=O)c4ccc(OC)cc4)ccc3O[C@@H]2[C@H](CO)O1	-2	.	-8	.	.	5
Cc1nc(S/C(=C\c2ccc(-c3ccc(C(=O)O)c(Cl)c3)o2)C(=O)O)n[nH]1	3	-13	-3	-6	-5	-1
CCC(=O)N[C@H]1CC[C@@H](CC(=O)NCc2ccc(OC)cc2)O[C@H]1CO	-7	.	-1	.	.	3
COc1cc(-c2noc(C)c2/C=C/c2ccc(C(=O)O)cc2)cc(OC)c1OC	-30	0	1	17	2	11
Cc1ccnc(NC(=O)COc2ccc3c(c2)CCC3)c1	15	40	-163	79*	-19	-15
Cc1ccc(-c2nc3ccccc3[nH]2)cc1NC(=O)c1ccc2c(c1)OCO2	-1	-6	.	1	2	.
NS(=O)(=O)c1ccc(Sc2ccccn2)c([N+](=O)[O-])c1	-9	4	4	13	2	7
CC(C)(C)c1ccc(C(=O)NNc2ncccc2-n2cccc2)cc1	-23	53*	19	8	0	-1
CN(Cc1ccccc1)C(=O)c1ccc(Nc2nc(C(N)Cc3ccccc3)cs2)nc1 (stereo not drawn)	13	0	25	-13	.	21
N#CCCN(C(=O)CCl)c1cccc(Cl)c1	.	19	1	49	45*	35
C[C@@H]1CN([C@H](C)CO)C(=O)c2cc(NC(=O)Nc3ccccc3)ccc2O[C@@H](C)CCCCO[C@H]1CN(C)S(=O)(=O)c1cccs1	-24	.	40	.	.	6
COc1ccc(-c2cc(C)nc3c(-c4ccccc4)cnn23)cc1	?	66*	-94	65*	-30	2
O=C(Nc1cc(F)ccc1F)N[C@H]1CC[C@@H](CCn2cc(C3CC3)nn2)O[C@H]1CO	-1	.	-5	.	.	0
COc1ccc(-c2nc(-c3ccccn3)ncc2S(C)(=O)=O)cc1	2	8	11	-6	4	10
COc1ccc(-c2ccc3c(c2)S(=O)(=O)c2cccc(C(=O)NCc4ccccc4Cl)c2C3=O)cc1OC	-18	1	-15	-46	-55	-2
C[C@@H]1CN([C@H](C)CO)C(=O)c2c(c3ccccc3n2C)-c2ccccc2CO[C@@H]1CN(C)S(=O)(=O)c1ccc(C(F)(F)F)cc1	53*	.	93*	.	.	9
